Assay results as given in the supplement of paper PMC6805474.

Experiments:
[1] = system: Schistosoma mansoni schistosomula (LE); experiment: XTT viability relative to DMSO control; higher = more viable (less active); conditions: 72 h; 10 µM
Procedure: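 XTT/PMS was then added for a further 24 h (72 h total) and A450 was read. % viability = (sample - heat-killed control)/(DMSO control - heat-killed control) x 100, from duplicate wells in two independent experiments.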

[2] = system: Schistosoma mansoni schistosomula (NMRI); experiment: phenotypic severity score (0-4); higher = more antischistosomal effect, active = 2 or more; conditions: 10 µM
[3] = system: Schistosoma mansoni schistosomula (Liberian); experiment: drug effect (1 - score/DMSO control score) (fraction); higher = more antischistosomal effect, active = 0.5 or more; extreme values may be limits of the assay; conditions: 10 µM
Outline: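 Drug effect was calculated by comparing the mean score of the test wells with the mean score of the DMSO wells, and any negative value was set to zero. Duplicate wells of 50 Liberian-strain S. mansoni schistosomula, mechanically transformed from cercariae and pre-incubated at least 12 h, received 10 µM compound in Medium 199 with 5% FCS at 37 °C, 5% CO2, with 0.1% DMSO in the comparison wells. Visual scoring at 10× took place at 24, 48 and 72 h on a quarter-point scale from 3 (normal) to 0 (dead), and a plate counted only if its DMSO wells averaged at least 2.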
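Throughout, for phenotypic severity score (0-4): visual microscopic scoring of shape, motility and density changes versus 0.5% DMSO solvent controls, one point per descriptor, degeneracy or death scored 4, mean of duplicate wells.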

Row | SMILES | XTT viability [1] [%] | phenotypic severity score ([2]; 24 h) | phenotypic severity score ([2]; 48 h) | phenotypic severity score ([2]; 72 h) | drug effect ([3]; 24 h) | drug effect ([3]; 48 h) | drug effect ([3]; 72 h)
1 | CCC(Sc1nc2ccccc2o1)C(=O)Nc1nccs1 (stereo unspecified) | 7.06 | 2 (active) | 4 (active) | 4 (active) | 0.182 (inactive) | 1 (active) | 1 (active)
2 | CCn1ncc2c(NC3CCOCC3)c(CNC(=O)c3ccnn3C)c(C)nc21 | 92.5 | 0 (inactive) | 0 (inactive) | 0 (inactive) | 0.05 (inactive) | 0.0811 (inactive) | 0.0303 (inactive)
3 | CC1(C)Cc2c(c(N3CCOCC3)nc3snc(Br)c23)CO1 | 71.5 | 0 (inactive) | 0 (inactive) | 0 (inactive) | 0.0455 (inactive) | 0.1 (inactive) | 0.105 (inactive)
4 | COc1ccc(C2=NN(C3CCCCCC3)C(=O)C2(C)C)cc1OCCCCOc1ccc(-c2nn[nH]n2)cc1 | 3.51 | 1 (inactive) | 0 (inactive) | 0 (inactive) | 0.182 (inactive) | 0.2 (inactive) | 0.127 (inactive)
5 | CC1=Nc2ccc(Cl)cc2C(O)(c2ccc(C)cc2)N1CCN1CCCCC1 (stereo unspecified) | -4.23 | 0 (inactive) | 0 (inactive) | 0 (inactive) | < 0 (inactive) | 0.188 (inactive) | 0.375 (inactive)
6 | c1ccc2c(c1)CN(CC1CC1)CC1(CCN(Cc3c[nH]c4cnccc34)CC1)O2 | 58 | 0 (inactive) | 0 (inactive) | 0 (inactive) | < 0 (inactive) | 0.1 (inactive) | 0.211 (inactive)
7 | Oc1c(I)cc(I)c2cccnc12 | 6.58 | 2 (active) | 1 (inactive) | 2 (active) | 0.1 (inactive) | 0.135 (inactive) | 0.333 (inactive)
8 | COCC(C)NC(=O)CSc1ncnc2sc(-c3ccccc3)cc12 (stereo unspecified) |  | 0 (inactive) | 0 (inactive) | 0 (inactive) | 0.1 (inactive) | 0.135 (inactive) | 0.111 (inactive)
9 | O=C(Nc1cccc(Cl)c1)c1cnc(N2CCN(c3ccncc3)CC2)c(Cl)c1 | 3.67 | 2 (active) | 4 (active) | 4 (active) | 0.8 (active) | 0.946 (active) | 1 (active)
10 | CCCn1c(NC(=O)c2ccc3ccccc3n2)nc2ccccc21 | 5.68 | 1 (inactive) | 0 (inactive) | 0 (inactive) | 0.2 (inactive) | 0.278 (inactive) | 0.312 (inactive)
11 | CC1CS(=O)(=O)CCN1/N=C/c1ccc([N+](=O)[O-])o1 (stereo unspecified) | 224 | 0 (inactive) | 0 (inactive) | 0 (inactive) | 0.3 (inactive) | 0.278 (inactive) | 0.625 (active)
12 | COc1ccccc1C(C)NCC(=O)Nc1cc(C(F)(F)F)ccc1Cl (stereo unspecified) | 67.7 | 0 (inactive) | 0 (inactive) | 0 (inactive) | 0.15 (inactive) | 0.135 (inactive) | 0.278 (inactive)
13 | COc1ccc(Cn2cnc3c(-c4ccco4)nc(Cl)nc32)cc1 | 98.6 | 0 (inactive) | 0 (inactive) | 0 (inactive) | 0.105 (inactive) | 0.0556 (inactive) | 0.125 (inactive)
14 | COc1ccccc1CNC(=O)c1cc(C2CC2)nc2c1cnn2C(C)C | 38.4 | 0 (inactive) | 0 (inactive) | 0 (inactive) | 0.2 (inactive) | 0.459 (inactive) | 0.667 (active)
15 | CC1(COc2ccc(N3CCC(Oc4ccc(OC(F)(F)F)cc4)CC3)cc2)Cn2cc([N+](=O)[O-])nc2O1 (stereo unspecified) | 110 | 0 (inactive) | 0 (inactive) | 0 (inactive) | 0.158 (inactive) | 0.111 (inactive) | 0.0625 (inactive)
16 | CN1CCN(CCCOc2ncc(Nc3ncc(-c4ccc(C(F)(F)F)c(F)c4)nc3C(N)=O)cn2)CC1 | 5.2 | 3 (active) | 3 (active) | 3 (active) | 1 (active) | 1 (active) | 1 (active)
17 | Cc1nnc(NC(=O)c2cn(-c3ccccc3)nc2-c2ccccc2C)o1 | 56.8 | 1 (inactive) | 1 (inactive) | 1 (inactive) | < 0 (inactive) | 0.0811 (inactive) | 0.111 (inactive)
18 | Cc1cc(C)cc(COc2ccc3c(C)c(CCC(=O)O)c(=O)oc3c2C)c1 | 79.3 | 1 (inactive) | 1 (inactive) | 0 (inactive) | 0.136 (inactive) | 0.2 (inactive) | 0.127 (inactive)
19 | Nc1ncnc2[nH]nc(Cc3cccc4ccccc34)c12 | 94.1 | 1 (inactive) | 2 (active) | 3 (active) | 0.243 (inactive) | 0.333 (inactive) | 0.562 (active)
20 | CC(C)(C)CN1C(=O)C(c2ccccc2)(c2ccccc2)N=C1N | 88.6 | 0 (inactive) | 0 (inactive) | 0 (inactive) | 0.1 (inactive) | 0.135 (inactive) | 0.273 (inactive)
21 | CCCCS(=O)(=O)Nc1ccc2cnn(C)c2c1 | 141 | 0 (inactive) | 0 (inactive) | 0 (inactive) | 0.0811 (inactive) | 0.111 (inactive) | 0.0625 (inactive)
